# Bioassay records (PubChem BioAssay)
# The sample as a whole holds a higher share of hits than the screen did.
# miR122 inh: miR-122 sensor activation; Huh7 psiCHECK-miR122 Renilla luciferase sensor, 48 h; activation, % at 12.5 µM; 340,000 compounds, 0.14% hits; AID 623901;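 active means mean activation of 30% or more, with every replicate also reaching 30%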;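 further: higher luciferase signal means stronger suppression of miR-122 activity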
# Numbers stand for hits; n = inactive.
SMILES,miR122 inh
CCOC(=O)CSc1nnnn1-c1cccc2ccccc12,37.6
Cc1ccc(-c2ccc3c(c2)O[C@@H](CN(C)C(=O)NC(C)C)[C@H](C)CN([C@H](C)CO)S3(=O)=O)cc1,n
Cc1sc(NC(=O)c2ccccc2)c(C(c2ccc(Cl)cc2)N2CCN(CCO)CC2)c1C (stereo not drawn),n
COc1ccc(NC(=O)N(C)C[C@@H]2Oc3ncc(C4=CCCC4)cc3C(=O)N([C@@H](C)CO)C[C@H]2C)cc1,n
C[C@H]1CN([C@@H](C)CO)C(=O)c2cc(-c3ccncc3)cnc2O[C@H]1CN(C)C(=O)C1CCOCC1,n
C[C@@H]1CN([C@@H](C)CO)C(=O)c2cc(C#Cc3ccc(F)cc3)cnc2O[C@H]1CN(C)CC1CCOCC1,n
COc1cccc(C#Cc2ccc3c(c2)O[C@H](CN(C)C(=O)c2ccccn2)[C@H](C)CN([C@H](C)CO)S3(=O)=O)c1,n
Cc1ccc(-c2cnc3c(c2)C(=O)N([C@@H](C)CO)C[C@@H](C)[C@H](CN(C)C(=O)Cc2cccnc2)O3)cc1,n
CCCC#Cc1cnc2c(c1)C(=O)N([C@H](C)CO)C[C@@H](C)[C@@H](CN(C)C(=O)Cc1ccccc1)O2,n
CNC[C@H]1Oc2cc(C#CC3CCCCC3)ccc2S(=O)(=O)N([C@H](C)CO)C[C@@H]1C,42
C[C@@H]1CN([C@H](C)CO)C(=O)c2cc(-c3ccc(F)cc3)cnc2O[C@H]1CN(C)C(=O)c1cccnc1,n
C[C@H]1CN([C@@H](C)CO)C(=O)c2cc(C3=CCCCC3)cnc2O[C@H]1CN(C)CC1CCOCC1,n
Cc1ccccc1-c1ccc2c(c1)O[C@@H](CN(C)C(=O)Nc1ccccc1)[C@@H](C)CN([C@@H](C)CO)S2(=O)=O,n
CCO/C=C1\N=C(c2ccc(F)cc2)OC1=O,60
C[C@@H]1CN([C@H](C)CO)S(=O)(=O)c2ccc(C#C[C@@H](C)O)cc2O[C@H]1CN(C)C,n
C[C@H]1CN([C@@H](C)CO)C(=O)c2cc(C#CC3CC3)cnc2O[C@@H]1CN(C)Cc1ccncc1,n
COc1cccc(N2CCN(c3ncnc4c3[nH]c3ccc(F)cc34)CC2C)c1 (stereo not drawn),32
COCC(=O)N(C)C[C@@H]1Oc2cc(-c3cccc(F)c3)ccc2S(=O)(=O)N([C@H](C)CO)C[C@H]1C,n
C[C@H](CO)N1C[C@H](C)[C@H](CN(C)S(=O)(=O)c2cn(C)cn2)Oc2ncc(-c3cccc(C(F)(F)F)c3)cc2C1=O,n
Cc1ccc(-c2cnc3c(c2)C(=O)N([C@@H](C)CO)C[C@H](C)[C@@H](CN(C)C(=O)c2ccncc2)O3)cc1,n
CCCCCCCCCCCCCCCC[n+]1ccccc1,49
C[C@H](O)C#Cc1ccc2c(c1)O[C@H](CN(C)CC1CCOCC1)[C@@H](C)CN([C@H](C)CO)S2(=O)=O,n
C[C@@H]1CN([C@H](C)CO)C(=O)c2cccc(NC(=O)c3cnccn3)c2O[C@@H]1CN(C)C(=O)Nc1cccc2ccccc12,n
CNC[C@@H]1Oc2cc(C#C[C@H](C)O)ccc2S(=O)(=O)N([C@H](C)CO)C[C@H]1C,n
C[C@H]1CN([C@@H](C)CO)C(=O)c2cc(C#CC3(O)CCCC3)cnc2O[C@@H]1CN(C)C(=O)C1CCCCC1,n
SMILES,miR122 inh
Cc1ccc(-c2cnc3c(c2)C(=O)N([C@@H](C)CO)C[C@H](C)[C@@H](CN(C)C(=O)Cc2cccnc2)O3)cc1,n
COCC#Cc1ccc2c(c1)O[C@H](CN(C)C(=O)COC)[C@H](C)CN([C@@H](C)CO)S2(=O)=O,n
CC(=O)N(C)C[C@H]1Oc2cc(/C=C/c3ccccc3)ccc2S(=O)(=O)N([C@@H](C)CO)C[C@H]1C,34
COc1cccc(-c2ccc3c(c2)O[C@H](CN(C)Cc2cccnc2)[C@@H](C)CN([C@H](C)CO)S3(=O)=O)c1,n
CNC[C@@H]1Oc2cc(C#CC3CCCCC3)ccc2S(=O)(=O)N([C@@H](C)CO)C[C@@H]1C,51
COc1ccc(C#Cc2ccc3c(c2)O[C@@H](CN(C)C(=O)NC2CCCCC2)[C@H](C)CN([C@H](C)CO)S3(=O)=O)cc1,n
C[C@@H]1CN([C@@H](C)CO)S(=O)(=O)c2ccc(-c3cccc(C#N)c3)cc2O[C@@H]1CN(C)C(=O)Nc1ccccc1F,n
C[C@@H]1CN([C@@H](C)CO)C(=O)c2cc(-c3cncnc3)cnc2O[C@@H]1CN(C)Cc1cncnc1,n
C[C@@H]1CN([C@@H](C)CO)C(=O)c2cc(C#CC3(O)CCCC3)cnc2O[C@H]1CN(C)S(=O)(=O)c1ccc(F)cc1,n
O=C(NC[C@@H]1[C@H](c2ccccc2)[C@@H](CO)N1C(=O)C1CC1)NC1CCCC1,n
C[C@@H]1CN([C@H](C)CO)S(=O)(=O)c2ccc(C3=CCCCC3)cc2O[C@@H]1CN(C)C(=O)CC1CC1,n
C[C@@H]1CN([C@H](C)CO)C(=O)c2cc(-c3cccc(F)c3)cnc2O[C@@H]1CN(C)C(=O)c1cccc(F)c1,n
C/C(=N\NC(=O)C(C)Oc1ccc([N+](=O)[O-])cc1)c1ccccn1 (stereo not drawn),32
CCC(=O)Nc1ccc(C(=O)Nc2cccc(C)n2)cc1,n
C[C@H](CO)N1C[C@H](C)[C@H](CN(C)C(=O)Nc2cccc3ccccc23)Oc2ncc(-c3cc4ccccc4o3)cc2C1=O,n
C[C@H](CO)N1C[C@H](C)[C@H](CN(C)Cc2ccncc2)Oc2ncc(C#CC(C)(C)O)cc2C1=O,n
C[C@@H]1CN([C@@H](C)CO)S(=O)(=O)c2ccc(/C=C/c3ccccc3)cc2O[C@@H]1CN(C)C(=O)NC1CCCCC1,41
COc1cccc(-c2ccc3c(c2)O[C@@H](CN(C)CC2CC2)[C@@H](C)CN([C@@H](C)CO)S3(=O)=O)c1,n
CCC(=O)N(C)C[C@@H]1Oc2ncc(C#C[C@H](C)O)cc2C(=O)N([C@H](C)CO)C[C@H]1C,n
CCCNC(=O)N1C[C@@H]2[C@H](c3ccccc31)[C@@H](CO)N2C(=O)C1CCOCC1,39.2
COc1ccc(CN(C)C[C@@H]2Oc3ccc(NC(=O)C4CCCCC4)cc3CC(=O)N([C@@H](C)CO)C[C@H]2C)cc1,n
C[C@H](CO)N1C[C@H](C)[C@H](CN(C)S(=O)(=O)c2cccs2)Oc2ncc(-c3cccc(C(F)(F)F)c3)cc2C1=O,n
C[C@H]1CN([C@@H](C)CO)S(=O)(=O)c2ccc(C#CC3CC3)cc2O[C@H]1CN(C)Cc1ccccn1,n
Oc1ccc2ccccc2c1/C=N/Nc1nnc(-c2ncc[nH]2)c2ccccc12,61
CO[C@@H]1CN(C)C(=O)c2ccc(NS(=O)(=O)c3cccc(C)c3)cc2OC[C@@H](C)N(C(=O)Cc2cccnc2)C[C@H]1C,n
SMILES,miR122 inh
C[C@H](CO)N1C[C@H](C)[C@@H](CN(C)Cc2cccc(C(=O)O)c2)Oc2ncc(/C=C/c3ccccc3)cc2C1=O,n
COc1ccc(NS(=O)(=O)c2cc(NC(=O)c3ccc(F)cc3)ccc2OC)cc1,n
C[C@@H]1CN([C@H](C)CO)S(=O)(=O)c2ccc(Br)cc2O[C@@H]1CN(C)C(=O)CC1CC1,n
Cc1ccc(C2CC(C(F)(F)F)n3nc(C(=O)NCc4ccco4)cc3N2)cc1 (stereo not drawn),41
C[C@H](CO)N1C[C@H](C)[C@H](CN(C)C(=O)C2CC2)Oc2cc(C#CC3CC3)ccc2S1(=O)=O,n
CN1c2ccc(-c3ccccc3F)cc2[C@H]2[C@H](CCN2S(=O)(=O)c2ccccc2F)[C@H]1CO,n
C[C@@H]1CN([C@H](C)CO)C(=O)c2cc(C#Cc3ccccc3)cnc2O[C@H]1CN(C)C(=O)c1ccccn1,n
CCCN(C)C[C@H]1Oc2cc(C#CC(C)C)ccc2S(=O)(=O)N([C@H](C)CO)C[C@H]1C,n
